Experimental data published in PubChem BioAssay (Tox21).
Results filed as inconclusive are left out. A call without a number means that no potency is given here. Active and inactive are the calls of the source. Calls come from the whole dose curve; as a rule, active = well fitted cell-killing curve with a large enough effect in the repeat runs; inconclusive = weak or mixed curves, or effect the other way; inactive = flat fitted curve, though single readings scatter.

Test: qHTS RealTime-Glo MT Cell Viability Assay in HepG2 cells - 0 hour (AID 1224889); note: nearly all actives have a fitted effect of over 50% in size
Conditions: RealTime-Glo luminescence; series mostly up to 76.8 µM
From the text: U.S. Tox21 Program National Center for Advancing Translational Sciences [NCATS] NIH Chemical Genomics Center [NCGC] U.S. Environmental Protection Agency [EPA] National Institutes of Environmental Health Sciences [NIEHS] National Toxicology Program [NTP] U.S. Food and Drug Administration [FDA] Tox21 Assay Overview: Measure of cell viability is critical in the cell-base assay. Analysis of cell viability is necessary for the characterization of cell responses to cytotoxic drugs and environmental stress. A RealTime-Glo MT Cell Viability Assay to monitor cell viability in real time of continues cell culture during 40 hours of compound treatment was used to screen Tox21 10K library compounds in HepG2 cells. The RealTime-Glo MT Cell Viability Assay is a nonlytic, homogeneous, bioluminescent method to measure cell viability in real time using a simple, plate-based method. The assay involves adding NanoLuc luciferase and a cell-permeant prosubstrate to cells in culture. Viable cells reduce the proprietary prosubstrate to generate a substrate for NanoLuc luciferase. This substrate diffuses from cells into the surrounding culture medium, where it is rapidly used by the NanoLuc Enzyme to produce a luminescent signal. The signal correlates with the number of viable cells, making the assay well suited for cytotoxicity studies.
Tox21 Assay Protocol Summary: The mixture of HepG2 cell suspension and reagents were dispensed at 600cells/6 ul/well in 1536-well tissue culture treated black solid bottom plates using a Multidrop dispenser. After the assay plates were incubated at a 37 C/5% CO2 incubator for 5 hours, 23 nL of compounds dissolved in DMSO, positive and negative controls was transferred to the assay plate by a pintool work station. The plates were incubated at 37 C for 40 hours. The luminescence intensity were measured at 0h, 8h, 16h, 24h, 32h and 40h time points using ViewLux plate reader during compound treatment.
Potency is the fitted concentration of half-maximal effect.

Compound | Potency
CCCCCCC(C)(C)C(=O)O | inactive
O=C(Cn1ccnc1[N+](=O)[O-])NCCO | inactive
CN1C(C(=O)Nc2ccccn2)=C(O)c2sccc2S1(=O)=O | inactive
COC(=O)c1nc(Cl)c(Cl)nc1N | inactive
CC(=O)Nc1ccc(C)cc1C | inactive
OC[C@H]1O[C@@H](n2cnc3c(=S)nc[nH]c32)[C@H](O)[C@@H]1O | inactive
CCCCCCCC/C=C\CCCCCCCCCCCC(=O)O | inactive
c1csc(SSc2cccs2)c1 | inactive
CCCCCCCCCCC(=O)O | inactive
Clc1cc(Cl)nc(Cl)n1 | inactive
O=C=Nc1cccc(C(F)(F)F)c1 | inactive
CC/C=C1/OC(=O)c2ccccc21 | inactive
COc1ccccc1N1CCN(CCCCNC(=O)c2ccc(-c3ccc(C(C)=O)cc3)cc2)CC1 | inactive
Cc1cc(O)c(C)c(C)c1O | inactive
CCOC(=O)/C=C/C(=O)OCC | inactive
CCCCCCCC/C=C\CCCCCCCCO | inactive
CC(=O)Oc1ccc([N+](=O)[O-])cc1CCl | inactive
CCCCCCCCCI | inactive
CC1=C(Br)C(=O)C(Br)=C/C1=C(/c1ccccc1S(=O)(=O)O)c1cc(Br)c(O)c(Br)c1C | 16.7 µM (active)
CC(=O)c1cc2ccccc2s1 | inactive

Compound | Potency
C=C/C(C)=C/C/C=C(\C)CCC=C(C)C | inactive
CC(CCC(=O)O)C(=O)O (stereo not given) | inactive
Cc1c(C)c2c(c(C)c1OC(=O)CCC(=O)OCCO)CC[C@@](C)(CCC[C@H](C)CCC[C@H](C)CCCC(C)C)O2 | inactive
CN1C(=O)c2ccccc2C1=O | inactive
CC(O)c1ccccc1 (stereo not given) | inactive
C=C(C)C(=O)OCCOCCOC(=O)C(=C)C | inactive
Cc1cscn1 | inactive
NNC(=O)CP(=O)(c1ccccc1)c1ccccc1 | inactive
CCC(=O)OC | inactive
CCCCCCCCOc1ccc(C(=O)O)cc1 | inactive
C=CC(=O)[O-].C=CC(=O)[O-].[Zn+2] | inactive
O=C(/C=C/c1ccccc1)OCCc1ccccc1 | inactive
O=C1c2ccccc2C(=O)C1(O)O | inactive
CC(CC1c2ccccc2CCc2ccccc21)CN(C)C (stereo not given) | inactive
O=c1[nH]c2ccc(Cl)cc2o1 | inactive
CCOC(=O)c1ccc(C#Cc2ccc3c(c2)C(C)(C)CCS3)nc1 | inactive
C/C=C/C=C/C=O | inactive
CCCCC(CC)COP(=O)(O)O (stereo not given) | inactive
C=COCC(C)C | inactive
CC(=O)Nc1cc(S(=O)(=O)O)cc2cc(S(=O)(=O)O)c(N=Nc3ccccc3)c(O)c12 | inactive
